# MARV entry inh: qHTS for inhibitors of binding or entry into cells for Marburg Virus; Marburg virus pseudotyped entry inhibition, cell reporter; Potency, µM (doses to about 37.8 µM), inactives show at the top dose activity change, negative = inhibition, most hits filed as inhibitors; 300,000 compounds, 1.8% hits; calls by dose curve; tested in HEK293 cells
# LASV entry inh: qHTS for Inhibitors of binding or entry into cells for Lassa Virus; Lassa virus pseudotype entry inhibition, cell reporter; Potency, µM (series often up to 37.9 µM), for the others: at the highest dose activity change, negative = inhibition, usual class: inhibitors; 300,000 compounds, 1.2% hits; AID 540256, 2011; calls by dose curve; tested in HEK293 cells; also: nearly all actives have a fitted effect of over 50% in size
# VACV Venus inh: qHTS for Stage-Specific Inhibitors of Vaccinia Orthopoxvirus: Venus Reporter Primary qHTS. Vaccinia virus Venus reporter expression, fluorescence. Potency, µM (highest dose often 36.5 µM), without a hit: at the top dose activity change, negative = inhibition, hits mostly inhibitors. 330,000 compounds, 0.46% hits. AID 720580, 2013; calls by dose curve; tested in A549 cells; also: nearly all actives have a fitted effect of over 30% in size
# Sm TGR inh: qHTS Assay for the Inhibitors of Schistosoma Mansoni Peroxiredoxins; purified TGR, DTNB reduction, TNB absorbance 405 nm; Potency, µM (doses to about 114 µM), for inactives: at the highest dose activity change, negative = inhibition, usual class: inhibitors; 360,000 compounds, 3% hits; AID 485364, 2010; active = well fitted inhibition curve with a large enough effect; inconclusive = small, poorly fitted or top-dose-only effect; inactive = no such curve, though single readings can be large or run the other way; also: nearly all actives have a fitted effect of over 60% in size
#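 TGR 20 nM + NADPH 100 uM (dispensed conc.), cpd preinc 15 min RT; start with NADPH (500 uM addition) then DTNB (15 mM addition). Kinetic TNB absorbance, 405 nm filter. Four-parameter Hill fit across titration.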
# FMDV inh: High Throughput Screening for Foot and Mouth Disease Virus Antivirals; FMDV antiviral cell-based qHTS; Potency, µM (series often up to 57.9 µM), without a hit: at the top dose activity change, negative = inhibition, hits mostly inhibitors; 410,000 compounds, 1.2% hits; AID 1159524, 2015; calls by dose curve; tested in HEK293T cells; also: read-out not given here; nearly all actives have a fitted effect of over 45% in size
# VACV mCherry inh: qHTS for Stage-Specific Inhibitors of Vaccinia Orthopoxvirus: mCherry Reporter Primary qHTS. Vaccinia virus mCherry reporter infection, fluorescence. Potency, µM (titrated, usually from 36.5 µM), inactives show at the top dose activity change, negative = inhibition, most hits filed as inhibitors. 310,000 compounds, 0.63% hits; calls by dose curve; tested in A549 cells; also: nearly all actives have a fitted effect of over 35% in size
# Starred values were filed as active, the others as inactive; i = inactive; ? = inconclusive; . = no result given; [ ] = another dose, or the depositor's remark. Rows were chosen to be rich in hits. Some 5.4% of all compounds tested hit in one or more screens of this group. % is scaled to controls: 0 for no effect and ±100 for the full control effect; potency is read from the fitted curve at half-maximal effect.
SMILES,MARV entry inh,LASV entry inh,VACV Venus inh,Sm TGR inh,FMDV inh,VACV mCherry inh
O=S(=O)(c1ccccc1)N(CC(O)Cn1c2ccccc2c2ccccc21)c1ccccc1 (stereo not drawn),?,?,10µM*,8%,?,.
Cc1ncc2c(c1CNC(=O)c1ccc3c(c1)OCO3)CCN(C(=O)c1cnsn1)C2,.,.,-6%,.,6%,-10%
COc1ccc(O[C@H]2C=C[C@@H](c3ccccc3)O[C@H]2CON=C2c3cc(OC)ccc3O[C@H](c3cccc(OC)c3)[C@H]2O)cc1,?,-31%[14.3 µM],.,.,.,.
Cc1c(C(=O)NCc2ccc(N(C)C)cc2)oc2c1-c1nn(Cc3cccc(Cl)c3)cc1CC2,.,15%[46.1 µM],-18%,1%,-3%,-23%
COc1cc(C2c3c(-c4ccccc4O)n[nH]c3C(=O)N2Cc2ccco2)ccc1OCC(C)C (stereo not drawn),?,?,?,-2%,-21%,?
Nc1c(N(Cc2ccco2)C(=O)c2ccc(Cl)cc2)c(=O)[nH]c(=O)n1Cc1ccccc1,-7%,-2%,-14%,-28%,-3%,-21%
COc1ccc2ccc(O)c(CN3CCN(S(=O)(=O)c4cc([N+](=O)[O-])ccc4C)CC3)c2c1,.,.,.,1.6µM*,?,.
CCOC(=O)c1ccc(NS(=O)(=O)c2cn(C)c(C)n2)cc1,.,-15%[46.1 µM],-2%,4%,-8%,-8%
CC(=O)Nc1ccc(NC(=O)C(C)OC(=O)/C=C/c2cn(-c3ccccc3)nc2-c2cccnc2)cc1 (stereo not drawn),?,?,?,-1%,?,13µM*
CCn1ccc2c(OCC(=O)Nc3ccccc3C)cccc2c1=O,.,-26%[46.1 µM],-11%,15%,0%,3%
O=C(N/N=C/c1ccc(F)cc1)c1cc(-c2ccccn2)nc2ccccc12,-13%,-4%,-15%,1%,-1%,-19%
CC(C)(C)c1cc(C(=O)/C=C/c2ccc(C(=O)O)cc2)cc(C(C)(C)C)c1,.,.,.,.,25µM*,.
N[C@@H](Cc1cc(O)c(O)cc1O)C(=O)O,4µM*,.,.,.,.,.
Cc1cccn2c(=O)c3cc(C(=O)NC(C)c4ccccc4)c(=N)n(CCCn4ccnc4)c3nc12 (stereo not drawn),4.5µM*,?,-18%,10%,-2%,-12%
CCOC(=O)Cc1csc(NC(=O)/C=C/c2ccc(Br)o2)n1,.,.,.,10µM*,?,.
CCN(CC)S(=O)(=O)c1ccc(Cl)c(NC(=S)NC(=O)C2CCCC2)c1,.,.,.,-26%,20µM*,.
Cc1ccc(CCNC(=O)c2ccc3c(c2)N(Cc2ccccc2F)C(=O)c2ccccc2S3=O)cc1 (stereo not drawn),19%[46.1 µM],6%[46.1 µM],-16%,11%,-20%,-12%
CN(C)c1ccc(/C=C/c2ccnc3c(O)cccc23)cc1,.,.,?,.,.,10µM*
COC(=O)C1C/C(=N\NS(=O)(=O)c2ccc(C)cc2)c2sccc2C1 (stereo not drawn),0%,1%,-1%,-7%,-1%,-7%
COc1ccccc1CNC(=O)c1ccc2nc3[nH]c4ccccc4c3nc2c1,?,?,10µM*,-2%,33%,8.9µM*
CCc1sc(C(C2C(=O)CC(C)(C)CC2=O)C2C(=O)CC(C)(C)CC2=O)cc1[N+](=O)[O-],?,1%,2%,4µM*,7.9µM*,i
O=C1CC(Nc2ccc(N3CCOCC3)cc2)C(=O)N1Cc1ccccc1 (stereo not drawn),14%,2%,.,20µM*,-4%,.
NC(N)=N/N=C/c1cn(-c2ccccc2)nc1-c1cccs1,23µM*,?,.,1%,?,.
COc1ccc2c(c1)c1ncn(Cc3ccc(F)cc3)c(=O)c1n2C,-14%,?,-17%,0%,-11%,?
Cc1ncsc1C(=O)N1N=C2/C(=C/c3ccccc3)CCCC2C1c1ccccc1 (stereo not drawn),11µM*,?,-14%,12%,?,-24%
SMILES,MARV entry inh,LASV entry inh,VACV Venus inh,Sm TGR inh,FMDV inh,VACV mCherry inh
CC(C)CCOc1ccc(/C=N/N2C(=O)CSC2=S)cc1,-1%[46.1 µM],12%[46.1 µM],8%,-13%,-1%,-3%
COc1ccc2[nH]c3c(N4CCc5ccccc5C4)ncnc3c2c1,0.71µM*,?,14µM*,13%,25µM*,?
O=C1C(=O)N(C2CCS(=O)(=O)C2)C(c2cccc(O)c2)/C1=C(/O)c1ccc(Cl)cc1 (stereo not drawn),.,.,.,56µM*,-18%,.
CCCN(CCC)C(=O)CC(c1ccccc1)c1ccco1 (stereo not drawn),-9%,?,-4%,14µM*,-11%,0%
CSCCC(NC(=O)c1ccccc1)C(=O)N1CCN(C(=O)c2ccccc2)CC1 (stereo not drawn),.,.,.,.,-14%,.
COc1ccc(C2=NN3C(C2)c2ccccc2OC32C(=O)N(C)c3ccccc32)cc1 (stereo not drawn),?,?,-8%,40µM*,8%,.
COc1ccc(C(=O)N2CCOc3ccc(CN4CCN(c5ccccn5)CC4)cc3C2)o1,.,.,-3%,.,?,-7%
COc1cc2c(cc1OC)[C@@H]1O[C@](CCCCN3C(=O)c4ccccc4C3=O)(C2)OC2=C1C(=O)c1ccccc1C2=O,-9%[14.2 µM],.,.,.,.,.
COCc1cc(N2CCOCC2)nc(-c2ccccc2)n1,10µM*,9%,-8%,6%,-22%,i
CCOC(=O)c1c(-c2ccc(C)cc2)csc1NC(=O)C1CCCO1 (stereo not drawn),?,?,-11%,-7%,?,i
CC(Oc1ccc(Br)cc1)C(=O)Nc1ncn[nH]1 (stereo not drawn),19%[46.1 µM],9%[46.1 µM],-15%,2%,10%,i
O=C(NC1CC1)C1=C[C@@H](c2coc3ccccc3c2=O)C[C@@H](OCCCCO)O1,.,.,?,45µM*,-7%,?
CCCc1ccc(C(=O)NNc2cccc(C)c2)cc1,4µM*,?,1%,0%,27%,?
CCOC(=O)c1sc(NC(=O)CSc2nc3cccnc3n2C)nc1C,13%[46.1 µM],0%[46.1 µM],5%,5%,-7%,-27%
CCC(=NCCOc1ccc(Cl)cc1)c1c(O)n(C)c(=O)n(C)c1=O,-24%,2%,-17%,3%,25µM*,-26%
COc1ccc(NC(=O)c2cccc(N3C(=O)C4C5CCC(C5)C4C3=O)c2)cc1 (stereo not drawn),-19%,-15%,-18%,0%,?,-26%
O=S(=O)(Nc1nc2ccccc2nc1Nc1ccc(N2CCOCC2)cc1)c1cc(Cl)ccc1Cl,7.3µM*,?,.,0%,-21%,.
COC(=O)c1ccc(C(C2C(=O)CC(C)(C)CC2=O)C2C(=O)CC(C)(C)CC2=O)cc1,2%,0%,-9%,?,34%,i
Cc1cc(C)c(NC(=O)CCCn2c(C)c3cnn(-c4ccccc4)c(=O)c3c2C)c(C)c1,-30%[46.1 µM],-10%[46.1 µM],-21%,?,-21%,-18%
Cc1cc2c(cc1C)C(c1cccc([N+](=O)[O-])c1)CC(=O)N2 (stereo not drawn),4.5µM*,?,1µM*,0%,-27%,0.35µM*

# High-throughput results: PubChem, National Center for Advancing Translational Sciences (NCATS)
